In all, about 18,000 sequences were measured (“log2 normalized intensity”: median about 0.39, highest 2% from about 6.6 on). For the sample, the highest values were picked, then their nearest neighbours and some sequences at random.

This experiment deals with T1, HNF4alpha2 (COS-7 nuclear extract) (Homo sapiens, UniProt P41235 1-474).
T1 sequence: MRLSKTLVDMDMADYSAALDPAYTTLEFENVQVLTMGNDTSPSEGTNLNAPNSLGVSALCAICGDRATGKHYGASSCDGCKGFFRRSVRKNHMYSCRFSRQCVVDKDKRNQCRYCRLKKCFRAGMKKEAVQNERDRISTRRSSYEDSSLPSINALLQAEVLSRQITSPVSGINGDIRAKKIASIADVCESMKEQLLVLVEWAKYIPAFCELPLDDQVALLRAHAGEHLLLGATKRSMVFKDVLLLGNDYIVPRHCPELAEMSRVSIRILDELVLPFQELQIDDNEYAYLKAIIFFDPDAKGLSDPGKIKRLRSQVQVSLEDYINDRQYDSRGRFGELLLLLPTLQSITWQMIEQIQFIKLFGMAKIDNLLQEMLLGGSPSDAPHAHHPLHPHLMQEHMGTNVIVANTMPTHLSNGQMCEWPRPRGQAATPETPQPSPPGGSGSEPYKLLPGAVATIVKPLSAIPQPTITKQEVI
The experiment in a line: protein-binding microarray; COS-7 nuclear extract on double-stranded Agilent 4x180k PBM; binding buffer, salt, pH and temperature not given in the material; high values mean tight binding. The note with it: chain copies: 2; label: 3' end of strand 1 on the slide; dsDNA, one strand shown. In outline: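 Binding signal was defined as the normalized, background-corrected gProcessedSignal reported by Agilent software. It came from nuclear extracts of COS-7 cells transiently transfected with a human HNF4α isoform expression vector, applied to a custom Agilent SurePrint G3 4x180k array. That array held ~44,000 test sequences in quadruplicate as double-stranded ~60-nt oligonucleotides, and bound HNF4α was imaged at 2-µm resolution on an Agilent G2565CA scanner.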
For “CCCGCAGTGAGGGACAAGGCTGTCCCCCATGCCTAGGGAGATTAGAGTATCGGTCGA”, the binding signal came to 1.6 log2 normalized intensity. Take “TAGGGCCTTGCTATGGAGTGGACTTTGGCTGCCTAGGGAGATTAGAGTATCGGTCGA”: the binding signal came out at 6.16 log2 normalized intensity. The value for “AGATCATCCTGCAGTTCCTGATCTTTGACCGCCTAGGGAGATTAGAGTATCGGTCGA” was 7.04 log2 normalized intensity; that for “CCTCTGTCTCTCAGGCACAGCTCGACCTTTGCCTAGGGAGATTAGAGTATCGGTCGA” was 5.94 log2 normalized intensity. Regarding “AATATTCTGGCTTCTCGTGAGTATTTTTTCGCCTAGGGAGATTAGAGTATCGGTCGA”, the binding signal is 0.954 log2 normalized intensity. As to “CTTTTCTGCTTTTGGAATTTGACCTCATTTGCCTAGGGAGATTAGAGTATCGGTCGA”, the binding signal is 6.91 log2 normalized intensity. For the sequence “TTGCACCAGTTTCTCAACAGACCCCTGAATGCCTAGGGAGATTAGAGTATCGGTCGA”, the binding signal was found to be 2.27 log2 normalized intensity.

As to “CCTGATGACAACTGAATGTGACCTTTTGGAGCCTAGGGAGATTAGAGTATCGGTCGA”, the binding signal was determined as 5.25 log2 normalized intensity. In the case of “TGACCTGGTACTATGACCTTTCACCTTTTAGCCTAGGGAGATTAGAGTATCGGTCGA”, the binding signal came to 6.99 log2 normalized intensity. The value for “TTTCTTAATTGCCCTTTGCCCTTTGCCCAAGCCTAGGGAGATTAGAGTATCGGTCGA” was 8.01 log2 normalized intensity. The value for “GGATCGGAACCCCACCCCCACGCCCCCCAGGCCTAGGGAGATTAGAGTATCGGTCGA” was 7 log2 normalized intensity; that for “TCAGATAGCTTTAGCCGGACTTTGTCCTTTGCCTAGGGAGATTAGAGTATCGGTCGA” was 7.78 log2 normalized intensity; that for “CCCCGCCTTGGCCTCCCGGAGAGGCCCCGCGCCTAGGGAGATTAGAGTATCGGTCGA” was 2.49 log2 normalized intensity.

As to “GGATCCCATTCATGTGGGTCAACAGACAAAGCCTAGGGAGATTAGAGTATCGGTCGA”, the binding signal turned out to be 0.575 log2 normalized intensity. For “AGGACTTTGGACCGTCTTGTGGATCCTTGGGCCTAGGGAGATTAGAGTATCGGTCGA”, the binding signal is 4.73 log2 normalized intensity.

“CTGAATGGAATGAAGATACTGGATAACCTTGCCTAGGGAGATTAGAGTATCGGTCGA”: the binding signal was found to be 0.695 log2 normalized intensity. For the sequence “GATGATCATGGCTCACTGCACCTTGACCTCGCCTAGGGAGATTAGAGTATCGGTCGA”, the binding signal stood at 7.34 log2 normalized intensity.

As to “ATTTCTGTTGTTGATTTAACATTTGTGATCGCCTAGGGAGATTAGAGTATCGGTCGA”, the binding signal turned out to be 1.92 log2 normalized intensity. For “CAGCAACACTCTACTACTTGACCTTTGAAAGCCTAGGGAGATTAGAGTATCGGTCGA”, the binding signal was determined as 6.06 log2 normalized intensity. For the sequence “GATTGACTCAGGCATTCTGACCTTTGTCTCGCCTAGGGAGATTAGAGTATCGGTCGA”, the binding signal was determined as 7.05 log2 normalized intensity. “ACCTCCTGGGCCCAAGTGCTCCTCCCCATCGCCTAGGGAGATTAGAGTATCGGTCGA”: the binding signal amounted to 3.37 log2 normalized intensity. The result for “TACCATGGGAGACCTCAGGGGTCATCAGATGCCTAGGGAGATTAGAGTATCGGTCGA” reads 2.49 log2 normalized intensity; that for “ACATGAGCTAGTGCTAAAGGTCATATCCAAGCCTAGGGAGATTAGAGTATCGGTCGA”, 4.2 log2 normalized intensity. Turning to “GAGAGTTCCCTTGGAATGCCAGATGACCTTGCCTAGGGAGATTAGAGTATCGGTCGA”, the binding signal is 4.14 log2 normalized intensity. The result for “CACCACTAGGAAACTGACCTTTGCTCATGAGCCTAGGGAGATTAGAGTATCGGTCGA” reads 6.73 log2 normalized intensity; that for “ATAGCAAAAGTGACCTTTGCTCCAGTTCCCGCCTAGGGAGATTAGAGTATCGGTCGA”, 7.8 log2 normalized intensity. The value for “AGATCAGATGGGGTGAACTTTGGACCACATGCCTAGGGAGATTAGAGTATCGGTCGA” was 7.41 log2 normalized intensity; that for “AGTTTGGTGGACTTTGGCCGTGAAGCCGTCGCCTAGGGAGATTAGAGTATCGGTCGA” was 6.2 log2 normalized intensity.

For “GAGCCTGCACGCCTGTTCACATTCCAGTGTGCCTAGGGAGATTAGAGTATCGGTCGA”, the binding signal was found to be -0.595 log2 normalized intensity. Regarding “ATCGCCCTTTGAGGAGGCCTTTCCTGACCCGCCTAGGGAGATTAGAGTATCGGTCGA”, the binding signal came out at 2.78 log2 normalized intensity. As for “TTTGTTGCCTCTTTTCTGCTTTTGGAATTTGCCTAGGGAGATTAGAGTATCGGTCGA”, the binding signal is 2.71 log2 normalized intensity. For “TTCCCCTCCCTTCCACCTTTGCCCTCCAAAGCCTAGGGAGATTAGAGTATCGGTCGA”, the binding signal is 5.76 log2 normalized intensity. The result for “CAAAGCATAGCAAGAGTGACCTTTGCTCCAGCCTAGGGAGATTAGAGTATCGGTCGA” reads 8.97 log2 normalized intensity; that for “CCCCATGATGATAGCAAACACGATTGGATGGCCTAGGGAGATTAGAGTATCGGTCGA”, 0.412 log2 normalized intensity. On to “ACCAGCGTAATTCTGGCTCTTTGAGTGGTTGCCTAGGGAGATTAGAGTATCGGTCGA”, for which the binding signal came out at 0.76 log2 normalized intensity. Consider “ACCCTGAATGTGTGCTGGCCTGGTTCCTTCGCCTAGGGAGATTAGAGTATCGGTCGA”, for which the binding signal turned out to be 0.887 log2 normalized intensity.

In the case of “ATCCCCTCCTGGACTTTGGTCTCATGGGCCGCCTAGGGAGATTAGAGTATCGGTCGA”, the binding signal worked out at 6.4 log2 normalized intensity.

With “AGCTTCTCTTTCTAGGTCACCACCTTTTTTGCCTAGGGAGATTAGAGTATCGGTCGA”, the binding signal was 1.37 log2 normalized intensity. “AGATGGGGTGAACTTTGGACCACATATAGAGCCTAGGGAGATTAGAGTATCGGTCGA”: the binding signal came to 7.14 log2 normalized intensity.

“TTTGAACACCTCTTCTTTCTTCTCTGGTACGCCTAGGGAGATTAGAGTATCGGTCGA”: the binding signal was 1.58 log2 normalized intensity. The result for “TGATGACTTTTGACCCCAGGGGAAACTCCAGCCTAGGGAGATTAGAGTATCGGTCGA” reads 3.99 log2 normalized intensity; that for “GGTGCTGATGTTAACACAAGTTATTACCGTGCCTAGGGAGATTAGAGTATCGGTCGA”, 1.03 log2 normalized intensity; that for “GGGCATGGACTTTGGAATTAAGGAGATTTGGCCTAGGGAGATTAGAGTATCGGTCGA”, 4.96 log2 normalized intensity. On to “CTCTCAACTCAGTGAGGGCTATTGACAAAGGCCTAGGGAGATTAGAGTATCGGTCGA”, for which the binding signal was found to be -0.637 log2 normalized intensity.

As for “AGCCCTTATATCCACATGGGTCCAAAGTTCGCCTAGGGAGATTAGAGTATCGGTCGA”, the binding signal came to 8.54 log2 normalized intensity.
